A selection: hits, their analogues and other compounds. The true share with any hit is near 22%.
Measles CPE: protection of cells from measles virus; Measles virus-infected cells, CPE protection, absorbance; protection (pct of control), % at 4 µM; 140,000 tested, 1.5% active; AID 841; in the data active means protection mostly above about 24%, no sharp cut-off; inactive means mostly below about 26%
CYP2C19 inh: inhibitors of human CYP2C19; P33261; CYP2C19 Supersomes, luciferin-H EGE luminescence, 30 min; inhibition, % at 5 µM; 96,000 tested, 21% active;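 active means CYP2C19 inhibition above a set limit at 5 µM in the primary screen, cut at about 50% in these data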
CYP2C19 activ: increases human CYP2C19 enzyme activity | activation factor at 5 µM | recombinant CYP2C19, luciferin-H EGE luminescence; hits give high values; 0 = fully inhibited enzyme, 1 = untreated enzyme | AID 1025 | 96,000 tested, under 10 active | P33261;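 active means activation factor of at least 2 at 5 µM in the primary screen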
CYP2C9 inhib: human CYP2C9 inhibition; 96,000 tested, 20% active; inhibition, % at 5 µM; CYP2C9 Supersomes, luciferin-H conversion, luminescence; P11712; AID 777;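 active means blocking of liver enzyme CYP2C9 beyond about 50% at 5 µM, limit read from the data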
Target sequence (P11712 whole entry, looked up): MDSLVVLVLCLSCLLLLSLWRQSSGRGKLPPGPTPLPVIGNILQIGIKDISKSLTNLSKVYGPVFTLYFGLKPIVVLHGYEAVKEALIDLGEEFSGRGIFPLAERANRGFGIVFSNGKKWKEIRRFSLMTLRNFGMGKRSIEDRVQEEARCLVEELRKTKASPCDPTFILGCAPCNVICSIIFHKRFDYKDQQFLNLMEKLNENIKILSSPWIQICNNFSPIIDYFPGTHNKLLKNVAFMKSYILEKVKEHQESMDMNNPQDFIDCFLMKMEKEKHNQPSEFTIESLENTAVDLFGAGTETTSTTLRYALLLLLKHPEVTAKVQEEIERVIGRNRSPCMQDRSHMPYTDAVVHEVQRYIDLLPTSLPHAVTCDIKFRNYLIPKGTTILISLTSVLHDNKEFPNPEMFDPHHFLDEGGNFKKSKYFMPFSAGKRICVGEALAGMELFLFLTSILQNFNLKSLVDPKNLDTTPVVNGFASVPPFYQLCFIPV
CYP2C9 activ: CYP2C9 (human) activation. 96,000 tested, 1.4% active. recombinant CYP2C9, luciferin-H conversion, luminescence; hits give high values; factor 1 = untreated enzyme, 0 = blocked. AID 1024. P11712. activation factor at 5 µM;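 active means activation factor of 2 or more for CYP2C9 at a 5 µM dose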
Numbers stand for hits; n = inactive; x = no result shown.

SMILES	Measles CPE	CYP2C19 inh	CYP2C19 activ	CYP2C9 inhib	CYP2C9 activ
CCOC(=O)C1=C(CC)NC2=C(C(=O)CCC2)C1c1ccc(OC)c(OC)c1 (configuration not stated)	n	50.1	n	n	n
Cc1ccc(-c2noc(CSc3nnc(CCc4ccccc4)n3-c3ccccc3)n2)cc1	n	83	n	76	n
COC(=O)Nc1ccc(S(=O)(=O)N2CCC(Cc3ccccc3)CC2)cc1	n	n	n	n	n
Cn1c(Cc2ccccc2)nnc1SCC(=O)N1CCCCC1	n	x	x	x	x
COc1ccccc1N1CCN(C(=O)c2ccc(CSc3ccccc3)cc2)CC1	n	x	x	x	x
COc1ccc(CCNC2CCN(C)CC2)cc1OC	n	n	n	74.1	n
O=c1[nH]c(SCc2nc3ccccc3c(=O)n2-c2ccccc2)nc2ccccc12	n	x	x	x	x
Cc1cccc2sc(NC(=O)CSc3nc4ccccc4o3)nc12	n	n	n	n	n
CCO/N=C(/C)c1c(O)cc(C(C)(C)C)n(-c2ccccc2)c1=O	n	x	x	x	x
Cc1ccc(S(=O)(=O)c2nc(C)c3c(n2)CCC3)cc1	n	n	n	n	2.2
Cc1ccc2nc(SCC(=O)NCc3ccco3)[nH]c2c1	n	n	n	n	n
Cn1nc(C(F)(F)F)c(/C=N/OC(=O)c2ccccc2)c1SCc1ccc(Cl)cc1	n	n	n	n	n
O=C(NCCc1ccccc1)c1ccc(-c2ccccc2C(F)(F)F)o1	n	x	x	x	x
COc1ccc(NC(=O)C2CCC(CNc3c(N4CCC(C)CC4)c(=O)c3=O)CC2)cc1OC (configuration not stated)	n	n	n	n	n
COc1ccc(CCCC(=O)NC2CCCCC2)cc1	n	n	n	n	n
Cc1ccc(O)c(NC(=O)c2cccc(S(=O)(=O)N3CCCCC3)c2)c1	n	58.7	n	52.7	n
Cc1ccc(S(=O)(=O)N2CCN(C(=O)CN3C(=O)NC4(CCOc5ccccc54)C3=O)CC2)cc1 (configuration not stated)	n	n	n	n	n
CCOC(=O)c1sc(NC(=O)Cn2nnc3sc4c(c3c2=O)CCCC4)nc1C	n	n	n	55	n
COc1ccccc1OCC(=O)Nc1nc(-c2ccc(S(=O)(=O)N3CCOCC3)cc2)cs1	n	x	x	x	x
O=C(NCCOc1ccc(F)cc1)c1ccccc1SCc1ccccc1	n	x	x	x	x
CCC(=O)N/N=C(\C)CC(=O)Nc1cccc([N+](=O)[O-])c1	n	x	x	x	x
O=C(Cn1nnc(-c2ccccc2Cl)n1)NCc1ccc2c(c1)OCO2	n	n	n	94	n
c1ccc(-c2csc(NNC3=NCCCCC3)n2)cc1	n	n	n	n	n
CCCC(=O)C1C(=O)CC(CC(C)SCC)CC1=O (configuration not stated)	n	n	n	n	n
Cn1c2ccccc2c2c(C(=O)NCc3ccco3)cn(C3CCCCC3)c(=O)c21	42	n	n	n	n
SMILES	Measles CPE	CYP2C19 inh	CYP2C19 activ	CYP2C9 inhib	CYP2C9 activ
c1cncc(-c2noc(-c3cccc4ccccc34)n2)c1	n	n	n	n	n
O=C(CSc1nc2c(sc3ccccc32)c(=O)n1CCCN1CCOCC1)NC1CCCC1	n	n	n	n	n
O=C(N1CCOCC1)N1c2ccccc2CC(N2CCOCC2)c2ccccc21 (configuration not stated)	n	n	n	n	n
CCCC1S/C(=N/N=C/c2ccc(C)cc2)N(Cc2ccc(OC)cc2)C1=O (configuration not stated)	n	n	n	n	n
O=C1CC(c2ccc3c(c2)OCO3)CN1 (configuration not stated)	n	n	n	n	n
O=C(CSCc1ccccc1Cl)NNC(=S)Nc1ccccc1	n	85.9	n	74.6	n
COc1ccc(S(=O)(=O)N2CC3CCCN3c3ccc(C(F)(F)F)cc32)cc1 (configuration not stated)	n	73	n	n	n
O=S(Cc1ccc(Cl)cc1)CC(O)COc1ccc(Cl)cc1 (configuration not stated)	n	n	n	n	n
O=C(Nc1ccccc1)C1CC(=O)N(c2ccc3c4c(cccc24)CC3)C1 (configuration not stated)	n	n	n	62.0	n
O=c1ccc2cc(S(=O)(=O)N3CCN(c4cc(Cl)ccc4Cl)CC3)ccc2o1	n	74	n	88	n
Cc1ccccc1C(=O)NCCc1nnc(SCC(=O)Nc2nc(-c3ccccc3)cs2)n1C	n	x	x	x	x
COc1ccc(NC(=O)c2ccc(-c3ccccc3C(F)(F)F)o2)cc1	n	x	x	x	x
Clc1ccccc1Cn1nnc2c(N3CCCC3)ncnc21	n	99	n	n	2.2
CSc1nc(-c2ccco2)cc(-c2ccccc2)c1C#N	n	n	n	65.7	n
CCNC(=O)NC(=O)C(C)Sc1nnc(COc2ccccc2Cl)o1 (configuration not stated)	n	n	n	n	n
Cc1ccc2c(CC(=O)N3CCc4ccccc43)coc2c1	n	78.8	n	n	n
Cn1c(=O)[nH]c(=O)c2c1nc(NCCCn1ccnc1)n2Cc1ccc(F)cc1	n	68	n	78	n
CCc1ccccc1NC(=O)N[C@@H](C)C(=O)OC	n	n	n	n	n
CCCCNC(=O)Cn1nc([N+](=O)[O-])c([N+](=O)[O-])c1C	n	x	x	x	x
Cc1nc(SCC(=O)OCc2ccccc2)c(C#N)c(-c2ccccc2)c1C(=O)Nc1ccccc1	n	n	n	59	n
CC1CCCCC1NC(=O)C1CCN(C(=O)c2sccc2-n2cccc2)CC1 (configuration not stated)	n	n	n	n	n
O=[N+]([O-])c1cnccc1Nc1ccccc1	n	97.6	n	92.1	n
COc1ccc(N(CC(=O)NCCSCc2c(F)cccc2Cl)S(C)(=O)=O)cc1OC	n	n	n	86.7	n
CCOC(=O)c1oc2ccc(S(=O)(=O)n3nc(-c4ccc(OC)cc4)cc3N)cc2c1C	n	n	n	100	n
CC1(C)NC(=O)N(CCCCOc2cccc(C(F)(F)F)c2)C1=O	n	85	n	61	n
SMILES	Measles CPE	CYP2C19 inh	CYP2C19 activ	CYP2C9 inhib	CYP2C9 activ
C(=C/c1ccnc2nc(SC/C=C/c3ccccc3)nn12)/c1ccccc1	n	n	n	79	n
Cc1cc(C)n2c(SCc3ccccc3Cl)nnc2n1	n	n	n	n	2.8
O=C(C1CCN(S(=O)(=O)c2cccc3cccnc23)CC1)N1CCCC1	n	n	n	n	2.6
CCCc1cc(C(=O)NCc2ccco2)no1	n	n	n	n	n
Cc1cc(C(=O)CSc2nc3ccccc3o2)c(C)n1CC1CCCO1 (configuration not stated)	n	n	n	n	n
O=C(c1ccc(F)cc1)N1C2CCC1CC(O)(c1ccccc1F)C2 (configuration not stated)	n	53	n	n	n
Cc1nn(-c2ccccc2)c(C)c1/C=N/NC(=O)c1cc(-c2ccc(Br)s2)[nH]n1	n	77	n	84	n
